Measured values: PubChem BioAssay (NCI)
Compounds without any hit were thinned out: in the full panel of roughly 79,000, 15% have a hit. Activity calls are given as the source filed them. Rule as the data show it: active = growth inhibition above about 70%; inactive = the rest.

Assay: NCI Yeast Anticancer Drug Screen. Data for the rad50 strain (AID 155);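 also: 0% = growth of vehicle-only cultures of the same strain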
Conditions: S. cerevisiae rad50 strain growth inhibition; at 50.0 µM; hits give high values
Summary of the method: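 Compounds were tested on a yeast strain with an engineered DNA damage repair alteration; the reported value is growth inhibition normalised to vehicle treatment.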

| SMILES | growth inhibition |
| --- | --- |
| O=C(Oc1ccccc1)C1CCCCC1C(=O)Oc1ccccc1 (centres undefined) | 39.2% (inactive) |
| Cc1cccc2c1C1c3c(C)cccc3C(O)CC1CC2O (centres undefined) | 36.5% (inactive) |
| CC(C)c1cc2c(cc1O)C(O)C1(O)CCCC(C)(C)[C@H]1CC2 (some centres undefined) | 91.4% (active) |
| C/C=C/c1ccc(OCC(=O)O)c(OC)c1 | 99% (active) |
| Nc1ccc(S(=O)(=O)NCc2nccs2)cc1 | 17.9% (inactive) |
| N#CC(NNC(=O)c1ccccc1O)c1c(O)ccc2ccccc12 (centres undefined) | 74.3% (active) |
| Oc1ccc(Cl)cc1Cc1cc(Cl)cc(Cc2cc(Cl)ccc2O)c1O | 96% (active) |
| O=C1CN(CCN2CCOCC2)CC(=O)N2Cc3ccccc3CN12 | 61.6% (inactive) |
| CC1CCC(SC2CC(=O)CCC2=O)CC1 (centres undefined) | 99% (active) |
| Clc1ccc(OCC2CO2)c(Cl)c1 (centres undefined) | 96.6% (active) |
| CN=C(N)N/N=C(\C)c1ccc2c(ccc3ccccc32)c1 | 89.2% (active) |
| Cc1cc(O)c(/C=N/c2nc(-c3cccc([N+](=O)[O-])c3)cs2)c(=O)o1 | 37.9% (inactive) |
| COc1cccc2c1OC(c1ccc(Cl)cc1)C([N+](=O)[O-])=C2 (centres undefined) | 85.7% (active) |
| COc1ccc(C(=O)C2C(=O)C(=O)OC2C2OC(=O)C(=O)C2C(=O)c2ccc(OC)cc2)cc1 (centres undefined) | -9.6% (inactive) |
| CCCCCCCCCCCCCCCCOc1ccc(S(=O)(=O)N/N=c2/sc3ccc(S(=O)(=O)O)cc3n2C)cc1C(=O)O | 79.6% (active) |
| O=C(Nc1ccc(F)cc1)N1CCCCC1 | 8.15% (inactive) |
| C[CH2][Sn]([CH2]C)([O]C(=O)c1cc(OC)c(OC)c(OC)c1)[O][Sn]([CH2]C)([CH2]C)[O]C(=O)c1cc(OC)c(OC)c(OC)c1 | 1.2% (inactive) |
| C/C(O)=C(/C=N/C(=S)Nc1ccc(S(N)(=O)=O)cc1)C(=O)Nc1ccccc1C | 79.7% (active) |
| CC(C)CC(N)C(=O)NNc1ccccc1 (centres undefined) | 96.8% (active) |
| CCC(C(c1ccc(Cl)cc1)c1ccc(Cl)c(Cl)c1)[N+](=O)[O-] (centres undefined) | 8.3% (inactive) |
| O=C(O)c1nc2cc(C(F)(F)F)ccc2nc1Nc1ccc(F)cc1 | 64% (inactive) |
| Nc1nc(-c2ccccn2)cc2cc(Cl)ccc12 | 3.15% (inactive) |
| CC1(c2ccccc2)NC(=O)N(CC(=O)N(c2ccccc2)c2ccccc2)C1=O (centres undefined) | 49.4% (inactive) |
| O/N=C(/Cc1ccccc1)c1ccc2c(c1)OCO2 | -9.8% (inactive) |

Assay: NCI Yeast Anticancer Drug Screen. Data for the mec2-1 strain (AID 157)
Conditions: S. cerevisiae mec2-1 strain, at 5.0 µM (retest, dose inferred, filed as 0.5), hits give high values
Summary of the method: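 mec2-1 yeast strain, carrying an alteration in DNA damage repair or cell cycle control, was exposed to compounds; growth inhibition was measured relative to vehicle-treated controls.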

| SMILES | growth inhibition |
| --- | --- |
| CCCCCC(C1SC(=S)NC1=O)C1SC(=S)NC1=O (centres undefined) | 2% (inactive) |
| CC(C)C1=CC2=CC(=O)C3C(C)(C)CCCC3(C)C2=C(O)C1=O (centres undefined) | 99% (active) |
| CCOC(=O)C[n+]1c(C)sc2ccccc21 | -3% (inactive) |
| OCc1c(-c2cccc3ccccc23)sc(-c2cccc3ccccc23)c1CO | 20% (inactive) |
| CC1=C(C#N)C(=O)OC1(C)C(CC(=O)c1ccccc1)c1ccccc1 (centres undefined) | 5% (inactive) |
| O=c1oc2c3ccc4ccccc4c3n(CCCN3CCCCC3)c2c2ccccc12 | 17% (inactive) |
| Cc1cc(NC(=S)SCc2ccc(F)cc2)ccc1Br | 32% (inactive) |
| Cc1ccc(C2C(O)=C(c3ccccc3)Sc3ccc(C)cc32)cc1 (centres undefined) | -5% (inactive) |
| COC(=O)/C=C1/OC(c2ccccc2)=CC1=O | 8% (inactive) |
| COc1ccccc1NC(=O)CC(=O)N1N=C(c2ccccc2)C(N=Nc2ccc(Cl)cc2)C1=O (centres undefined) | 21% (inactive) |
| CC(=O)NC1=C(Nc2ccc(-c3ccc(NC4=C(NC(C)=O)C(=O)c5ccccc5C4=O)cc3)cc2)C(=O)c2ccccc2C1=O | 100% (active) |
| CCCCCCC(O)CCOC(C)=O (centres undefined) | 4% (inactive) |
| CCn1nc(-c2ccccc2)c2c1N(C)c1ccccc1-n1c(-c3ccccc3)nnc1-2 | -16% (inactive) |
| CC1(CCC(=O)O)c2ccc3ccccc3c2Oc2c1ccc1ccccc21 | 92% (active) |
| CCN1/C(=C\c2cc(C)nc(-c3ccccc3)[n+]2C)C=Cc2ccccc21 | 27% (inactive) |
| Cc1ccccc1N1C(=O)c2ccccc2C1=O | -6% (inactive) |
| O=C(Oc1ccccc1)C1CCCCC1C(=O)Oc1ccccc1 (centres undefined) | -19% (inactive) |
| Cc1cccc2c1C1c3c(C)cccc3C(O)CC1CC2O (centres undefined) | -6% (inactive) |
| CC(C)c1cc2c(cc1O)C(O)C1(O)CCCC(C)(C)[C@H]1CC2 (some centres undefined) | -1% (inactive) |
| C/C=C/c1ccc(OCC(=O)O)c(OC)c1 | -9% (inactive) |

| SMILES | growth inhibition |
| --- | --- |
| Nc1ccc(S(=O)(=O)NCc2nccs2)cc1 | 14% (inactive) |
| N#CC(NNC(=O)c1ccccc1O)c1c(O)ccc2ccccc12 (centres undefined) | 22% (inactive) |
| Oc1ccc(Cl)cc1Cc1cc(Cl)cc(Cc2cc(Cl)ccc2O)c1O | 1% (inactive) |
| O=C1CN(CCN2CCOCC2)CC(=O)N2Cc3ccccc3CN12 | 7% (inactive) |
| CC1CCC(SC2CC(=O)CCC2=O)CC1 (centres undefined) | 19% (inactive) |
| Clc1ccc(OCC2CO2)c(Cl)c1 (centres undefined) | -17% (inactive) |
| CN=C(N)N/N=C(\C)c1ccc2c(ccc3ccccc32)c1 | 14% (inactive) |
| Cc1cc(O)c(/C=N/c2nc(-c3cccc([N+](=O)[O-])c3)cs2)c(=O)o1 | 42% (inactive) |
| COc1cccc2c1OC(c1ccc(Cl)cc1)C([N+](=O)[O-])=C2 (centres undefined) | 95% (active) |
| COc1ccc(C(=O)C2C(=O)C(=O)OC2C2OC(=O)C(=O)C2C(=O)c2ccc(OC)cc2)cc1 (centres undefined) | -3% (inactive) |
| CCCCCCCCCCCCCCCCOc1ccc(S(=O)(=O)N/N=c2/sc3ccc(S(=O)(=O)O)cc3n2C)cc1C(=O)O | 6% (inactive) |
| O=C(Nc1ccc(F)cc1)N1CCCCC1 | 36% (inactive) |
| C[CH2][Sn]([CH2]C)([O]C(=O)c1cc(OC)c(OC)c(OC)c1)[O][Sn]([CH2]C)([CH2]C)[O]C(=O)c1cc(OC)c(OC)c(OC)c1 | 30% (inactive) |
| C/C(O)=C(/C=N/C(=S)Nc1ccc(S(N)(=O)=O)cc1)C(=O)Nc1ccccc1C | -10% (inactive) |
| CC(C)CC(N)C(=O)NNc1ccccc1 (centres undefined) | 23% (inactive) |
| CCC(C(c1ccc(Cl)cc1)c1ccc(Cl)c(Cl)c1)[N+](=O)[O-] (centres undefined) | 0% (inactive) |
| O=C(O)c1nc2cc(C(F)(F)F)ccc2nc1Nc1ccc(F)cc1 | 23% (inactive) |
| Nc1nc(-c2ccccn2)cc2cc(Cl)ccc12 | 92% (active) |
| CC1(c2ccccc2)NC(=O)N(CC(=O)N(c2ccccc2)c2ccccc2)C1=O (centres undefined) | 15% (inactive) |
| O/N=C(/Cc1ccccc1)c1ccc2c(c1)OCO2 | -14% (inactive) |
